Results taken from PubChem BioAssay (Tox21).
Values joined by “and” are separate entries in the source; they are usually repeats but may differ in a detail not shown here. Equal entries are not always repeated. Results filed as inconclusive are left out. Where a structure was tested more than once in an assay, its records may differ in their call. Active and inactive are the calls of the source. Unless noted, calls come from the whole dose curve.

Assays:
[1] = Nuclear factor erythroid 2-related factor 2/antioxidant responsive element (Nrf2/ARE) small molecule agonists: qHTS cell viability counter screen in human keratinocytes (AID 1919968; active = well fitted curve in the direction sought with a large enough effect in the repeat runs; an effect the other way counts as inactive or inconclusive; note: nearly all actives have a fitted effect of over 55% in size; note: potency is the fitted concentration of half-maximal effect)
Procedure, shortened: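 Fluorescence read-out from CellTiter-Fluor after 1 h at 37 C. Wells held HaCaT-derived ARE-luciferase reporter cells (1,500/well) treated 23 h with DMSO-dissolved compounds. Run in the same wells as the luciferase agonist read.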

[2] = molecular target: Gonadotropin-releasing hormone receptor (Homo sapiens) (UniProt P30968); assay: Human gonadotropin-releasing hormone receptor (GnRHR) small molecule agonists, calcium flux assay in GnRHR-HEK293 cells (AID 1920063); note: nearly all actives have a fitted effect of over 35% in size; note: potency is the fitted concentration of half-maximal effect
Gonadotropin-releasing hormone receptor (Homo sapiens), sequence (P30968 whole entry, looked up): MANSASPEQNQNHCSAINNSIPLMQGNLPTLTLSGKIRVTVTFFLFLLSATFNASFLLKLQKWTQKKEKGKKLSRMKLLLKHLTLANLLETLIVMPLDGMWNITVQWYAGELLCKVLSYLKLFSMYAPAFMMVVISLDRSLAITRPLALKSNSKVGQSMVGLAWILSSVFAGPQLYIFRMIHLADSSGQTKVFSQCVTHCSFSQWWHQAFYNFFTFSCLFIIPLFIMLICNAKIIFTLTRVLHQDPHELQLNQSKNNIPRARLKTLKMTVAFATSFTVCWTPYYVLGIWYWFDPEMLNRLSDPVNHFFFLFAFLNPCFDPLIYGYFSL
Procedure, shortened: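 Calcium-dye fluorescence, Ex/Em=480/540, recorded every 1 sec over 3 min after compound addition to GnRHR-HEK293 cells. Cells had been seeded 18 hours earlier and dye-loaded for 1 hour at 37 C. Fifteen concentrations, triplicates.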

[3] = G protein-coupled receptor (GPCR) small molecule agonists, calcium flux assay: HEK293 wild type cell line counter screen (AID 1920065)
Procedure, shortened: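 Agonist mode; 18 h seeding at 37 C, 1 h dye load at 37 C; compounds pinned from DMSO, ATP as positive control; kinetic fluorescence 480/540 nm, 3 min, 1 s reads; 15 concentrations, triplicate.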

[4] = p53 small molecule agonists, cell-based qHTS assay with human liver microsomes (AID 1963577);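 note: p53 response element beta-lactamase reporter cells with liver microsomes plus NADPH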
Procedure, shortened: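 16 h, 37 C exposure of p53RE-bla cells to compounds with human liver microsomes and NADPH (0.5 mg/mL final each); detection via LiveBLAzer mixture, 2 h dark at room temperature.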

[5] = p53 small molecule agonists, cell-based qHTS assay with rat liver microsomes (AID 1963578)
Procedure, shortened: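 With rat liver microsomes and NADPH present (0.5 mg/mL final each), p53RE-bla cells are treated with compound for 16 h at 37 C. LiveBLAzer detection mixture is then applied for 2 h at room temperature in the dark.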

[6] = p53 small molecule agonists, cell-based qHTS assay with human liver microsomes: qHTS cell viability counter screen (AID 1963579); note: nearly all actives have a fitted effect of over 45% in size; note: potency is the fitted concentration of half-maximal effect
Procedure, shortened: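 In this multiplexed counter screen, the reporter plates were subsequently treated with CellTiter-Glo so that cell viability, reflected by luminescence, could be recorded for p53RE-bla cells dosed 16 h with compounds under microsomal activation (HLM and NADPH).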

[7] = p53 small molecule agonists, cell-based qHTS assay with rat liver microsomes: qHTS cell viability counter screen (AID 1963580); note: nearly all actives have a fitted effect of over 45% in size; note: potency is the fitted concentration of half-maximal effect
Procedure, shortened: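 Counter screen for cytotoxicity under metabolic activation: rat liver microsomes and NADPH, 0.5 mg/mL final each, added with compounds to p53RE-bla HCT-116 cells; 16 h at 37 C, then ATP luminescence read.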

[8] = p53 small molecule agonists, cell-based qHTS assay: qHTS cell viability counter screen (AID 1963581); note: nearly all actives have a fitted effect of over 45% in size; note: potency is the fitted concentration of half-maximal effect
Procedure, shortened: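 Cytotoxicity read-out: ATP-based luminescence (CellTiter-Glo, 30 min RT) measured in the same wells as the p53 reporter assay, HCT-116 p53RE-bla cells, 16 h compound exposure at 37 C.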

[9] = p53 small molecule agonists, cell-based qHTS assay (AID 1963582; active = well fitted activation curve with a large enough effect in the signal ratio in the repeat runs, not every such curve was filed as active; the % refers to the signal ratio)
Procedure, shortened: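 Fluorescence intensity read-out of a beta-lactamase reporter under a p53 response element. Cells were exposed to DMSO-dissolved compounds for 16 h at 37 C, then developed with FRET substrate for 2 h at RT.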

[10] = molecular target: 5-hydroxytryptamine receptor 2A (Homo sapiens) (UniProt P28223); assay: 5-hydroxytryptamine receptor 2A (HTR2A) small molecule antagonists, cell-based qHTS assay (AID 1963586); note: nearly all actives have a fitted effect of over 45% in size; note: potency is the fitted concentration of half-maximal effect
5-hydroxytryptamine receptor 2A (Homo sapiens), sequence (P28223 whole entry, looked up): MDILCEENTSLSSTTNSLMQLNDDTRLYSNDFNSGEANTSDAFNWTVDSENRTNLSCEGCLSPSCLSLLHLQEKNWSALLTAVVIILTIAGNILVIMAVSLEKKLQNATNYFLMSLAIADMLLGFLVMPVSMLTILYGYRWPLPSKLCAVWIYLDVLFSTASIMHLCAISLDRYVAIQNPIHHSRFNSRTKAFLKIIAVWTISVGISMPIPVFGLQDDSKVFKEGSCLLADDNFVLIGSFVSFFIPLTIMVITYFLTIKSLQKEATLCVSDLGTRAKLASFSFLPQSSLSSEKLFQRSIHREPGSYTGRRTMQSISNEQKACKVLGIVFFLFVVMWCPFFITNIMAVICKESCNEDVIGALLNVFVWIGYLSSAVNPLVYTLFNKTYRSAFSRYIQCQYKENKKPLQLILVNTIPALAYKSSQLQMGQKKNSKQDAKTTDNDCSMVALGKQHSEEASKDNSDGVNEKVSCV
Procedure, shortened: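 CHO cells stably expressing human HTR2A were plated for 18 h at 37 C, then loaded with calcium dye for 1 h. Compounds were preincubated 5 min at room temperature before DOI (4 nM solution) was added. Kinetic fluorescence was read for 3 min.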

[11] = molecular target: 5-hydroxytryptamine receptor 2A (Homo sapiens) (UniProt P28223); assay: 5-hydroxytryptamine receptor 2A (HTR2A) small molecule agonists, cell-based qHTS assay (AID 1963587); note: nearly all actives have a fitted effect of over 30% in size; note: potency is the fitted concentration of half-maximal effect
Procedure, shortened: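 HTR2A-CHO cells, plated 18 h at 37 C/5% CO2, dye-loaded 1 h at 37 C; compounds in DMSO added by pin tool (agonist mode). Intracellular calcium flux read as kinetic fluorescence on FDSS over 2 min at 1 s intervals.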

[12] = molecular target: Muscarinic acetylcholine receptor M1 (Homo sapiens) (UniProt P11229); assay: Cholinergic receptor muscarinic 1 (CHRM1) small molecule antagonists, cell-based qHTS assay (AID 1963588); note: nearly all actives have a fitted effect of over 40% in size
Muscarinic acetylcholine receptor M1 (Homo sapiens), sequence (P11229 whole entry, looked up): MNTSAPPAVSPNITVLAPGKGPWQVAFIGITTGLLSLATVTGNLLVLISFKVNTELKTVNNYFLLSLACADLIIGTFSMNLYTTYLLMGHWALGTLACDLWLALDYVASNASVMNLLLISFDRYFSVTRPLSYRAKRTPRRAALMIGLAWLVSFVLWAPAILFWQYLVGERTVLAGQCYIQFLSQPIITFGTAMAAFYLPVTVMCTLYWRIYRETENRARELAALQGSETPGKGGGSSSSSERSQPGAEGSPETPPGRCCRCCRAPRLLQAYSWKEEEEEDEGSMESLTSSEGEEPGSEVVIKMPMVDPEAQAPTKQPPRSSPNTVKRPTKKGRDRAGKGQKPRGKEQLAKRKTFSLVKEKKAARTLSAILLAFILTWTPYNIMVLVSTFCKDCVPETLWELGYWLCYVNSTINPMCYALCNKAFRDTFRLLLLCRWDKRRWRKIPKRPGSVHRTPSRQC
Procedure, shortened: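 Compounds were tested at 15 concentrations in three independent runs. Dye-loaded CHRM1-CHO cells were exposed 5 min at room temperature before stimulation by acetylcholine added at 50nM. Intracellular calcium was read kinetically on FDSS for 3 min.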

[13] = molecular target: Muscarinic acetylcholine receptor M1 (Homo sapiens) (UniProt P11229); assay: Cholinergic receptor muscarinic 1 (CHRM1) small molecule agonists, cell-based qHTS assay (AID 1963589); note: nearly all actives have a fitted effect of over 35% in size; note: potency is the fitted concentration of half-maximal effect
Procedure, shortened: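 Calcium flux read-out: kinetic fluorescence at 1 sec intervals after pin-tool compound addition to dye-loaded CHRM1-CHO cells (human M1). Agonist mode; 15 concentrations tested in triplicate independent runs.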

[14] = cAMP Responsive Elements (CRE) small molecule agonists, cell-based qHTS assay (AID 1963590)
Procedure, shortened: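 Beta-lactamase reporter readout: LiveBLAzer B/G FRET substrate, 2 h at room temperature, added after 3 h compound treatment of CRE-bla HEK 293T cells at 37 C/5% CO2.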

[15] = cAMP Responsive Elements (CRE) small molecule antagonists, cell-based qHTS assay (AID 1963591; active = well fitted inhibition curve with a large enough effect in the signal ratio in the repeat runs, not every such curve was filed as active; the % refers to the signal ratio)
Procedure, shortened: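 HEK293T CRE-bla; 18 h preincubation; compound pin-transfer; NKH477 0.25 uM final, 3 h, 37 C; LiveBLAzer FRET substrate 2 h RT.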

[16] = molecular target: Beta-2 adrenergic receptor (Homo sapiens) (UniProt P07550); assay: Adrenergic beta2 receptor (ADRB2) small molecule antagonists, cell-based qHTS assay (AID 1963592); note: nearly all actives have a fitted effect of over 50% in size; note: potency is the fitted concentration of half-maximal effect
Beta-2 adrenergic receptor (Homo sapiens), sequence (P07550 whole entry, looked up): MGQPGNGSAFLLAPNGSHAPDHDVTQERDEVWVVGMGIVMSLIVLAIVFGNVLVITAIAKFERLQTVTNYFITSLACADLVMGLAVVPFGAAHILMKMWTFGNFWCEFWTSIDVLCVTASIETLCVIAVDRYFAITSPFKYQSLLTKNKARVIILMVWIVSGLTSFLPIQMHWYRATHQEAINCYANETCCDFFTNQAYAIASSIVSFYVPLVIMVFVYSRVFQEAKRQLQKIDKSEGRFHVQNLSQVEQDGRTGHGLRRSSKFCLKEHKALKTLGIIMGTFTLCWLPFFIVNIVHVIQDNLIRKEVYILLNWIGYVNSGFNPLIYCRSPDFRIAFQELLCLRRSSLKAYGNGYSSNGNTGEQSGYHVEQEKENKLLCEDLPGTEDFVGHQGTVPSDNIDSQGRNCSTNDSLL
Procedure, shortened: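 Assay format: CHO-ADRB2 cells, 18-20hr seeding at 37C/5% CO2, then compound plus 1nM isoproterenol agonist mix for 0.5hr RT. Homogeneous time-resolved fluorescence cAMP detection after 1hr, expressed as 665/615 nm ratio.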

[17] = molecular target: Beta-2 adrenergic receptor (Homo sapiens) (UniProt P07550); assay: Adrenergic beta2 receptor (ADRB2) small molecule agonists, cell-based qHTS assay (AID 1963593);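 note: CHO cells stably overexpressing human ADRB2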
Procedure, shortened: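 CHO cells stably over-expressing ADRB2 were plated overnight at 37C, then dosed with compounds plus a stimulation mix containing 100uM IBMX and 25uM Ro-20-1724 for 0.5hr at room temperature. cAMP was measured by HTRF competition, 1hr.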

[18] = molecular target: D(2) dopamine receptor (Homo sapiens) (UniProt P14416); assay: Dopamine D2 receptor (DRD2) small molecule agonists, cell-based qHTS assay (AID 1963594); note: nearly all actives have a fitted effect of over 35% in size; note: potency is the fitted concentration of half-maximal effect
D(2) dopamine receptor (Homo sapiens), sequence (P14416 whole entry, looked up): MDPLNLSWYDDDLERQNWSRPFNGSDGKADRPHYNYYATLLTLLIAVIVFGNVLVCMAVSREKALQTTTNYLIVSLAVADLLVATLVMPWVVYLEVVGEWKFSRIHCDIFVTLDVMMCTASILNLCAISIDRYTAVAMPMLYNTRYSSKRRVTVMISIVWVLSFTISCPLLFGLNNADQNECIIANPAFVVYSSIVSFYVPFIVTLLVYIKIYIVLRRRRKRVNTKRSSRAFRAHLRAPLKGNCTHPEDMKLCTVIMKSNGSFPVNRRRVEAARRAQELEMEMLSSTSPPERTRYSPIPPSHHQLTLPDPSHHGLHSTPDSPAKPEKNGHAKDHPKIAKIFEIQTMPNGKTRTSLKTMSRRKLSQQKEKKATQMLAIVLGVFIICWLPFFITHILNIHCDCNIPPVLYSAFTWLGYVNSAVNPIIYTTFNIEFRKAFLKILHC
Procedure, shortened: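 HEK293 cells stably expressing DRD2 were cultured 24 h at 37 C, then given Ro20-1724 (0.1 mM final) and compounds for 10 min at room temperature. NKH477 (200nM) was then added for 30 min. cAMP was read by HTRF.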

[19] = molecular target: D(2) dopamine receptor (Homo sapiens) (UniProt P14416); assay: Dopamine D2 receptor (DRD2) small molecule antagonists, cell-based qHTS assay (AID 1963595; active = well fitted inhibition curve with a large enough effect in the signal ratio in the repeat runs, with a control signal flat; the % refers to the signal ratio; note: potency is the fitted concentration of half-maximal effect)
Procedure, shortened: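 HEK293 cells stably expressing DRD2 were preincubated with 0.1 mM Ro20-1724, then with compound for 10 min at room temperature. Cells were stimulated with 200 nM NKH477 plus 12 nM quinpirole for 30 min, and cAMP was read by HTRF.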

[20] = molecular target: KiSS-1 receptor (Homo sapiens) (UniProt Q969F8); assay: Human kisspeptin (KISS1R) small molecule agonists, calcium flux assay in KISS1R-HEK293 cells (AID 1920064; active = well fitted curve in the direction sought with a large enough effect in the repeat runs; an effect the other way counts as inactive or inconclusive)
KiSS-1 receptor (Homo sapiens), sequence (Q969F8 whole entry, looked up): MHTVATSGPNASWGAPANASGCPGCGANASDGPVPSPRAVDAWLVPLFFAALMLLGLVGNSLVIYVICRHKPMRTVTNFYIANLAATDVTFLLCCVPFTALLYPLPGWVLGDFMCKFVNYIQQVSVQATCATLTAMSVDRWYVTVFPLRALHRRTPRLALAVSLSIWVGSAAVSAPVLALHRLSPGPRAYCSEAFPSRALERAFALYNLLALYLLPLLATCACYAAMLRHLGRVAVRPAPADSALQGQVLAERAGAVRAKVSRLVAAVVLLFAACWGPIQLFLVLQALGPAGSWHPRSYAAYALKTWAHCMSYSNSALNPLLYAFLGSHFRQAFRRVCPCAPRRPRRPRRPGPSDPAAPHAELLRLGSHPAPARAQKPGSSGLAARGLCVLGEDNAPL
Procedure, shortened: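 Calcium flux read-out: kinetic fluorescence at Ex/Em=480/540, 1 s intervals over 3 min, after pin-tool compound addition to dye-loaded KISS1R-HEK293 cells. Fifteen concentrations, triplicates.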

Measured: Potency

CN=C=S
44 µM (active) and inactive: [11]
not listed: [20]
inactive: all other assays above

CC[N+](CC)(CC)CC
not listed: [4] | [5] | [9] | [20]
inactive: all other assays above

CCCCCCn1cc[n+](C)c1
not listed: [2] | [4] | [5] | [7] | [9] | [10]
inactive: all other assays above

C[CH2][Hg][S]c1ccccc1C(=O)O
inactive: [20] | [4] | [5] | [12] | [19]
active: [1] 1.22 µM and 5.96 µM | [2] 38.9 µM | [6] 10.2 µM and 11.2 µM | [7] 18.2 µM and 9.98 µM | [8] 10.2 µM and 11.2 µM | [10] 18.8 µM | [11] 43.6 µM and 21.3 µM | [13] 54.9 µM and 19 µM | [18] 16.6 µM
27.3 µM (active) and inactive: [16]

[Cl-].[Cl-].[Hg+2]
inactive: [3] | [10] | [12]
active: [1] 7.66 µM and 3.06 µM | [2] 38.7 µM and 38.9 µM | [6] 5.74 µM and 10.2 µM | [7] 16.2 µM and 4.08 µM | [8] 3.62 µM and 9.13 µM | [11] 54.9 µM | [13] 54.9 µM | [16] 48.3 µM | [19] 1.92 µM

CCC(C)(CC)c1cc(NC(=O)c2c(OC)cccc2OC)on1
not listed: [2] | [4] | [5] | [8] | [9] | [14] | [17] | [18]
inactive: all other assays above

COS(=O)(=O)c1ccc(C)cc1
not listed: [17] | [20]
inactive: all other assays above

O=C(O)c1ccccc1O
inactive: [1] | [2] | [20] | [3] | [14] | [16] | [18] | [19]

O=S(=O)(O)O
not listed: [4] | [5] | [9] | [20]
inactive: all other assays above
